Screening results deposited in PubChem BioAssay by National Center for Advancing Translational Sciences (NCATS).
Mito fusion yeast: blocks mitochondrial division or promotes mitochondrial fusion; S. cerevisiae fusion-defective mutant growth rescue, CellTiterGlo 48 h; Potency, µM (top dose mostly 46.1 µM), for inactives: at the top dose growth rescue (activation), actives largely listed as activators; 320,000 tested, 0.23% active; further: % of control where 0% means no effect; nearly all actives have a fitted effect of over 45% in size
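Growth-rescue viability read-out: after 48 h at the non-permissive 37C in glycerol/ethanol YPEG, yeast mitochondrial fusion mutants are measured by CellTiterGlo luminescence; compounds (23 nl pinned per well) restoring growth score as division inhibitors or fusion activators.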
uPA generation: blocks generation of uPA at the cell surface. cell surface uPA generation assay, qHTS. Potency, µM (titrated, usually from 38.3 µM), for inactives: at the top dose activity change, negative = inhibition, hits mostly inhibitors. 330,000 tested, 0.31% active; active means well fitted inhibition curve with a large enough effect; inconclusive means small, poorly fitted or top-dose-only effect; inactive means no such curve, though single readings can be large or run the other way; tested in mouse RAW 264.7 cells; further: on the % scale 0 is the no-effect control and ±100 the full control effect; nearly all actives have a fitted effect of over 55% in size
VP16 counter: inhibits Gal4-VP16 luciferase reporter, ROR gamma counter-screen | Potency, µM (highest dose often 53.6 µM), without a hit: top-dose activity, negative = inhibition, actives largely listed as inhibitors | AID 2546 | Drosophila S2 Gal4-VP16 UAS-luciferase, luminescence, 20 h | 310,000 tested, 3.5% active;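 further: Gal4-VP16 expression switched on by copper sulfate through the metallothionein promoter; on the % scale 0 is the no-effect control and ±100 the full control effect; nearly all actives have a fitted effect of over 50% in size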
a7 integrin act: integrin-mediated muscular dystrophy alleviation activation; alpha7betagal myoblasts, beta-gal FDG fluorescence, 48 h; Potency, µM (doses to about 38.3 µM), for the others: at the top dose activation, usual class: activators; 350,000 tested, 0.064% active; AID 624291;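 further: 100% = response of the positive control SU9516; nearly all actives have a fitted effect of over 60% in size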
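alpha7betagal+/- myoblasts (passage 13, 250/well) treated 48 h at 37C with compounds at 1:260 dilution of DMSO stock. Lysed, then beta-galactosidase activity read as FDG fluorescence (ex 480/em 540) after 30 min, with pre-read for autofluorescence.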
RORgamma inh: blocks mouse ROR gamma transcriptional activity | Drosophila S2 Gal4-RORgamma UAS-luciferase reporter, 20 h | P51450 | AID 2551 | Potency, µM (titrated, usually from 53.6 µM), for the others: at the top dose activity change, negative = inhibition, actives largely listed as inhibitors | 310,000 tested, 5.4% active; further: on the % scale 0 is the no-effect control and ±100 the full control effect; nearly all actives have a fitted effect of over 60% in size
Target sequence (P51450 whole entry, looked up, the tested form may be a part): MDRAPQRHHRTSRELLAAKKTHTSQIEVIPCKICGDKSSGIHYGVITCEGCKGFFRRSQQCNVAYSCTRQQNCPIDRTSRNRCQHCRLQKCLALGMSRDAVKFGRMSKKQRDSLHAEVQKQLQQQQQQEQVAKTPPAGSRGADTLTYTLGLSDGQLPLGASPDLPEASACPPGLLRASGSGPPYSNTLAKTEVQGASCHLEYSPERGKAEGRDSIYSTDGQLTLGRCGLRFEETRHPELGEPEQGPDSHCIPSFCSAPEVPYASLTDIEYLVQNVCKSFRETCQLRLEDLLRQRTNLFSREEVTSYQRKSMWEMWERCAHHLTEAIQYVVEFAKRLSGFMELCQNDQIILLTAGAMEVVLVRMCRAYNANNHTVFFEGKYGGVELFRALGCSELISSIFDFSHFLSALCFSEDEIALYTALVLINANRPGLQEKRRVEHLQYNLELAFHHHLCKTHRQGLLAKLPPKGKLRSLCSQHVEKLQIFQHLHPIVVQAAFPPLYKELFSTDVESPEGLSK
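A Gal4/UAS one-hybrid system in insect cells: metallothionein-promoter Gal4–ROR gamma fusion plus Photinus luciferase reporter. Copper sulfate 700 uM final, 20 hr ambient incubation, luminescent detection after 10 min with reagent.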
Chronic BCR inh: blocks chronic active B-cell receptor signaling; ABC-DLBCL IkBa-CBG/CBR reporter, luminescence ratio, 4 h; Potency, µM (series often up to 46.1 µM), for inactives: top-dose activity change, negative = inhibition, actives largely listed as inhibitors; 340,000 tested, 0.05% active; active means well fitted inhibition curve with a large enough effect in the signal ratio, with a control signal flat, not every such curve was filed as active; inconclusive means small, poorly fitted or top-dose-only effect, or effect the other way, or a change in a side signal; the % refers to the signal ratio;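 further: plate controls were basal doxycycline-induced cells for no effect and cells given 10 µM MG132 for full effect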
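TMD8 human ABC-DLBCL cells with doxycycline-inducible IκBα–green luciferase fusion and unfused red luciferase, in 0.5% FBS medium; compounds up to 46 uM, 4 h at 37C. Green/red luminescence ratio, filter-overlap corrected, fitted to concentration-response curves.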
Starred values were filed as active, the others as inactive; u = inconclusive; x = no result given; [ ] = dose if it differs, or a comment. Most compounds without a hit are left out; they make up all but 5.5% or so of the library. Unless noted, the call rests on the fitted dose curve; in most records, active means well fitted curve in the direction sought with a large enough effect; inconclusive means small, poorly fitted or top-dose-only effect, or another doubt; inactive means no such curve, though single readings can be large; an effect the other way counts as inactive or inconclusive. Potency means the concentration at half of the fitted maximal effect.

SMILES	Mito fusion yeast	uPA generation	VP16 counter	a7 integrin act	RORgamma inh	Chronic BCR inh
CCOc1ccc(NC(=S)Nc2ccc(OC(F)(F)F)cc2)cc1	-1%	1%	u	-2%	u	12%
C=C(C)C(=O)OCCOC(=O)C(=C)C	x	x	-10%	x	7%	x
CCc1ccc(C2CC(c3ccccc3)n3ncnc3N2)cc1 (stereo not given)	1%	8%	-4%	11%	18µM*	u
COC(=O)C(Cc1ccc(O)cc1)NC(=O)c1ccc2c(c1)OCCO2 (stereo not given)	1%	-1%	2µM*	-2%	0.63µM*	-6%
CCOC(=O)C1=C(C)N(C)C(=S)NC1c1ccc(Cl)cc1 (stereo not given)	-7%	-3%	3.5µM*	-19%	u	u
N#C/C(=C\c1ccccc1[N+](=O)[O-])C(=O)NCc1ccccc1	1%	-5%	u	-21%	u	u
CCCS/C(N)=N/N=C/c1ccccc1O	0%	-3%	1.4µM*	7%	0.63µM*	u
COCCNC(=S)N1CCN(C/C=C/c2ccccc2)CC1	2%	1%	-8%	-12%	u	5%
O=C(Nc1ccc(O)c(-c2nc3ccccc3s2)c1)c1cccs1	3%	3%	2%	2%	43%	u
COc1ccc(C)cc1-n1c(-c2ccncc2)n[nH]c1=S	-1%	-1%	-3%	13%	-14%	5%
O=C(Nc1ncc(Cc2ccccc2Cl)s1)c1ccc([N+](=O)[O-])cc1	-1%	8%	2.8µM*	23%	2µM*	2%
Cc1ccc(NC(C)c2cc(Cl)ccc2O)cc1 (stereo not given)	0%	4%	13µM*	-2%	u	14%
Cc1nn(CC(=O)NC2CCCCC2)c(C)c1[N+](=O)[O-]	x	x	x	6%	x	x
Cc1ccc(S(=O)(=O)N(C)C)cc1NC(=S)NC(C)CCC(C)C (stereo not given)	-8%	5%	u	-40%	13µM*	-4%
C=C(C)Cn1c(CCn2c3ccccc3c3ccccc32)n[nH]c1=S	-5%	2%	1µM*	-7%	u	3%
O=C(Nc1cccc(Br)c1)c1ccc2c(c1)SC1=NS(=O)(=O)CCN12	-2%	u	x	u	x	-1%
Nc1c(-c2ccsc2)cnc2ncnn12	2%	0%	-4%	u	27%	-2%
Cn1cccc1/C=C1\CC(C(C)(C)C)C/C(=C\c2cccn2C)C1=O (stereo not given)	11%	3%	5µM*	4%	u	-3%
O=C(Nc1cccc(C(F)(F)F)c1)Oc1ccc(Cl)c2cccnc12	-55%	4%	1µM*	-73%	0.5µM*	u
Cc1nc2ccccc2n1CC(=O)NCc1ccccc1	0%	-10%	6.3µM*	-44%	-30%	1%
Cc1ccc(C(=O)Nc2ccccc2C(=O)NCC2CCCO2)cc1 (stereo not given)	7%	-32%	-4%	-26%	3%	u
O=C(CCl)NC1(C(=O)O)CCCC1	x	x	x	-9%	x	x
C/C(=N/NC(=O)CNS(=O)(=O)c1ccccc1)c1ccc(Br)cc1	7%	6%	5%	-16%	12%	2%
CCN(c1ccccc1)S(=O)(=O)c1cc(C(=O)Nc2ccccc2Cl)ccc1F	u	-11%	u	-12%	35%	10%
Cc1cccc(C(C)C)c1NC(=O)COC(=O)CNS(=O)(=O)c1ccccc1	-3%	7%	x	17%	x	-3%
SMILES	Mito fusion yeast	uPA generation	VP16 counter	a7 integrin act	RORgamma inh	Chronic BCR inh
COc1ccc(C(=O)CC(=O)C(=O)Nc2cccc(C(C)=O)c2)cc1	13%	-10%	5%	-18%	-22%	-1%
CCN(CC)CCC(=O)N1c2ccccc2Sc2ccc(C(F)(F)F)cc21	x	x	-4%	x	-1%	x
Cc1ccc(C(=O)N/N=C(/CC(=O)c2cccs2)C(F)(F)F)cc1	u	2%	7.1µM*	-11%	11µM*	u
Cn1c(Cn2c3ccccc3c3ccccc32)n[nH]c1=S	5%	5%	13µM*	0%	3.5µM*	-28%
O=C(c1ccccc1F)N1CCc2ccccc21	1%	-3%	16%	u	-17%	-16%
O=S(=O)(NCC(c1ccco1)N1CCOCC1)c1ccc(Cl)cc1 (stereo not given)	0%	-1%	0%	14µM*	-2%	-2%
O=C(Nc1ccc(NC(=S)NC(=O)c2cccs2)cc1)c1ccco1	3%	2%	-22%	6%	11µM*	u
Cc1ccc(/C=N/NC(=O)c2ccc(-c3ccccc3)cc2)o1	3%	-1%	u	u	13µM*	1%
CO[C@@H]1COC(=O)CC=C[C@@H](C)[C@@H]2C=C[C@H](O)[C@@H](COC(=O)C/C=C\[C@H]1C)O2	x	x	-3%[10 µM]	x	22%[10 µM]	x
CCOP(=O)(NC12CC3CC(CC(C3)C1)C2)NC12CC3CC(CC(C3)C1)C2	5%	4%	0%	-6%	-29%	-3%
O=C(NC12CC3CC(CC(C3)C1)C2)N1CCN(c2nc(-c3ccccc3)cs2)CC1	4%	-2%	u	-12%	35%	12%
COc1ccc(-c2nc(-c3ccncc3)no2)c(OC)c1	-3%	u	u	22%	7.9µM*	u
CCOC(=O)c1c(C)[nH]c(C)c1S(=O)(=O)N1CCCC(C(=O)N2CCN(c3cc(C)ccc3C)CC2)C1 (stereo not given)	x	x	x	x	x	3%
COc1ccc(C2C(=O)N(C3CCCCCC3)CC(=O)N2CCC2=CCCCC2)cc1 (stereo not given)	x	x	x	x	x	-1%
S=C(Nc1cc(Cl)ccc1Oc1ccccc1)N1CCN(c2ccccn2)CC1	-26%	-4%	u	-18%	11µM*	-1%
O=C(N/N=C/c1c(O)ccc2ccccc12)Nc1ccccc1	x	-14%	x	0%	x	x
COc1ccc(NC(=S)NCCc2ccc(F)cc2)c(OC)c1	0%	-2%	u	27%	u	-6%
COc1ccccc1NC(=O)C(=O)N1N=C(C(C)C)CC1(O)C(F)(F)F (stereo not given)	0%	2%	u	-13%	10µM*	u
COc1ccc(O)c(-c2cc(-c3ccc(F)cc3)n[nH]2)c1	16%	-2%	u	5%	13µM*	-8%
O=C(c1ccc2c(=O)n(C3CCCC3)c(=S)[nH]c2c1)N1CCCCCC1	-2%	-6%	1µM*	-45%	1.3µM*	u
CCc1nnc(NC(=O)CSc2nnc(-c3ccccc3O)o2)s1	10%	-8%	1.1µM*	4%	0.11µM*	u
CCCCCC(=O)NNC(=S)NC(C)=O	1%	10%	-9%	8%	-40%	-18%
CS(=O)(=O)Cc1cccc(C(=O)NN(c2ccccc2)c2ccccc2)c1	1%	x	-4%	13µM*	18%	-9%
Cc1nc2c3ccccc3nc(NNC(=O)CCC(=O)NCCC(C)C)n2n1	-4%	-11%	3%	-14%	-4%	5%
COc1c2c(cc3c1C(CC(=O)c1c(O)c(OC)c4occc4c1OC)[N+](C)(C)CC3)OCO2 (stereo not given)	x	x	-15%	x	4%	x
